# Data from PubChem BioAssay (NCATS).
# Inconclusive results are not listed. Where a call stands in place of a potency, no number is given. The source made the active and inactive calls. Calls follow the shape of the dose curve; as a rule, active = well fitted inhibition curve with a large enough effect; inconclusive = small, poorly fitted or top-dose-only effect; inactive = flat fitted curve, though single readings scatter.
# Key:
# Assay in all cases: qHTS profiling for inhibitors of Plasmodium falciparum proliferation (AID 504749); also: nearly all actives have a fitted effect of over 60% in size
# Conditions in all cases: P. falciparum in erythrocytes, SYBR Green DNA, 72 h; series mostly up to 28.7 µM
# [1] = system: 3D7
# Summary of the method: (§1)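 P. falciparum-infected erythrocytes (0.3% parasitemia, 2.5% hematocrit final) were exposed to compounds for 72 h at 37 C in 5% CO2, then lysed with SYBR Green buffer overnight at room temperature; parasite DNA fluorescence was normalized to artemisinin and DMSO controls.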
# [2] = system: ATS95
# Summary of the method: as §1
# [3] = system: C2A
# Summary of the method: as §1
# [4] = system: CP237
# Summary of the method: as §1
# [5] = system: CP238
# Summary of the method: as §1
# [6] = system: CP250
# Summary of the method: as §1
# [7] = system: CP256
# Summary of the method: as §1
# [8] = system: CP265
# Summary of the method: as §1
# [9] = system: CP268
# Summary of the method: as §1
# [10] = system: CP269
# Summary of the method: as §1
# [11] = system: CP305
# Summary of the method: as §1
# [12] = system: CP325
# Summary of the method: as §1
# [13] = system: CP329
# Summary of the method: as §1
# [14] = system: CP335
# Summary of the method: as §1
# [15] = system: Dd2
# Summary of the method: as §1
# [16] = system: GB4
# Summary of the method: as §1
# [17] = system: HB3
# Summary of the method: as §1
# [18] = system: P93_24
# Summary of the method: as §1
# [19] = system: PAD
# Summary of the method: as §1
# [20] = system: SC27B
# Summary of the method: as §1
# Potency is read from the fitted curve at half-maximal effect.
Structure (SMILES),Potency [1],Potency [2],Potency [3],Potency [4],Potency [5],Potency [6],Potency [7],Potency [8],Potency [9],Potency [10],Potency [11],Potency [12],Potency [13],Potency [14],Potency [15],Potency [16],Potency [17],Potency [18],Potency [19],Potency [20]
CO[C@H]1/C=C/O[C@@]2(C)Oc3c(C)c(O)c4c(O)c(c(/C=N\N5CCN(C6CCCC6)CC5)c(O)c4c3C2=O)NC(=O)/C(C)=C\C=C\[C@H](C)[C@H](O)[C@@H](C)[C@@H](O)[C@@H](C)[C@H](OC(C)=O)[C@@H]1C,1260 nM (active),1260 nM (active),2510 nM (active),224 nM (active),2240 nM (active),3160 nM (active),2820 nM (active),1260 nM (active),3790 nM (active),3380 nM (active),4780 nM (active),4780 nM (active),4780 nM (active),1350 nM (active),447 nM (active),1070 nM (active),794 nM (active),355 nM (active),199 nM (active),251 nM (active)
C[C@@]12C(=O)OC(=O)[C@]1(C)[C@H]1CC[C@@H]2O1,3160 nM (active),3980 nM (active),3980 nM (active),1260 nM (active),2510 nM (active),3160 nM (active),3980 nM (active),3550 nM (active),2870 nM (active),2560 nM (active),2870 nM (active),3610 nM (active),2560 nM (active),2560 nM (active),4470 nM (active),4050 nM (active),3550 nM (active),3980 nM (active),3980 nM (active),2820 nM (active)
CN1C(=O)CCC1c1cccnc1 (stereo not given),inactive,inactive,inactive,inactive,inactive,inactive,inactive,inactive,inactive,inactive,inactive,inactive,inactive,inactive,inactive,inactive,inactive,inactive,inactive,inactive
CN=C(N)NCCCC(N)C(=O)O (stereo not given),inactive,inactive,inactive,inactive,inactive,inactive,inactive,inactive,inactive,inactive,inactive,inactive,inactive,inactive,inactive,inactive,inactive,inactive,inactive,inactive
C=C1/C(=C\C=C2/CCC[C@]3(C)[C@@H]([C@H](C)CCCC(C)(C)O)CC[C@@H]23)C[C@@H](O)C[C@@H]1O,inactive,inactive,inactive,inactive,inactive,inactive,inactive,inactive,inactive,inactive,inactive,inactive,inactive,inactive,inactive,inactive,inactive,inactive,inactive,inactive
